# Experimental data reported in the supplement of paper PMC12632987.
# T1: FBXL12, Q9NXK8
# T1 chain: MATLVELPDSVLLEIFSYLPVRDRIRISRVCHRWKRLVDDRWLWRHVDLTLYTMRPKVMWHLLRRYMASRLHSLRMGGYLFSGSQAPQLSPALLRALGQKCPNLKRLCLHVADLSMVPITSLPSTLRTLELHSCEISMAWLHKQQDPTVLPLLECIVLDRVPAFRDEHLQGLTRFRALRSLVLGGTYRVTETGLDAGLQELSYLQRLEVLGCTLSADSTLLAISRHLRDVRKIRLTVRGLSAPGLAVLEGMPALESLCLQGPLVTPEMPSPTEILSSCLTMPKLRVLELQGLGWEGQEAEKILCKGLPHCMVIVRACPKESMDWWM
# B1: FBXL12_hotspot_186_36 (protein)
# chain: MELRVRFGPDDSVEQMRAGVDIAVAIVEGLAEAGRLEDFVEAARSLLDSLEANAARIKDPAHRAVFAEAVARLLEIAERVAKAYPENEDIKEVAERLKAA
# B2: FBXL12_hotspot_186_34 (protein)
# chain: MELKITLSEDMSVEQMEAGLKLAVEILQGLRDRELLDDLVAAARSLLKSLKENVARIKKPEFKEVAKKALEEVAKIVKEAAERFPEVEELKEVAKELEEA
# B3: FBXL12_hotspot_186_39 (protein)
# chain: MELRVRFSEDMSVEQMRAGLDIAVAILEGLAERGRIEDLVAAARSLLDSLEAGRARIKDPAFDEVVDDALRRIAAILERAAERYPDNEELRAALERVRAA
# B4: FBXL12_hotspot_186_38 (protein)
# chain: MELRIRFSPTMSVEQMRAGAQIAVDILRELARRGRWEDLVEAARSLLESLRAARARIRDPEFAEVAAEALERVAAILEEAAKRHPDDEAIHAALEEVKAA
# B5: FBXL12_hotspot_186_37 (protein)
# chain: MLLRVSFSPDDSPAQIQAGVDIAVAIVEGLAERGRLEDFVEAARSLLESLRANAARIKRPEAQAVFDAAVARLAEIAEEVAERYPENEEIKELLEELREA
# B6: FBXL12_hotspot_105_2 (protein)
# chain: MARVRVGSTGPRALPLTVAGLAFAIYRGDEEEAERLRREAEALIAKRPAAEELRRLLEEAVALARALRAAAEAGDAAAAAAAAARLAAVIDELARLVEAE
# B7: FBXL12_hotspot_186_40 (protein)
# chain: MELRVRFSPDMSVAQRRAGADIAVAILEGLAERGEIEELVEAARSLLDSLEAARARIQDPEFAAVAAAALARIAAILEEAAKRYPENEEIKEALARVKAA
# B8: FBXL12_hotspot_24_51 (protein)
# chain: QTITLVVRADLDLDPRDSPEEKRARLRAAVEGFLGSVETGIALADLMAARGRGAVDREAFEAAAAALLAAAEALGEADLAARVRAARARFLAAADRLEAA
# B9: FBXL12_hotspot_23_48 (protein)
# chain: MRTLVLSTRGVAPEDREAAARYAAEMIVAAGRAGWRVRVVLQDRESLELAALIAAMARLVTGAEVVVLTDAAEELERLMEERREEARRLVEEARARLDAE
# B10: FBXL12_hotspot_23_47 (protein)
# chain: MRTLVLSTFGTAPEDREASLEYAARLIVAAGRHGWRVVVVLEDRSSLELAATIAAMAKLVVGAEVVVKTDAEEELRELMERNRERAAELVAAAEAALAAE
# B11: FBXL12_hotspot_186_27 (protein)
# chain: QQLEFRVVTRLDPEITRSTLDTAIGLVESLLERGLIEQAKSAAEAILEEIERTLAESDDPEIHAILAESLRRLAEVLSRDPRLAPLLERARELLARIEAR
# B12: FBXL12_hotspot_20_42 (protein)
# chain: MLRLRVGVSEDVEANRGSLLRAAELVEAFADRLAAEFPELAEVIARLRETARRAREAAARLPGLSPEEARALVREMSEEIAEVVEEASRAAEAARARRAA
# B13: FBXL12_hotspot_186_33 (protein)
# chain: MELRVSLSADMTPEQMRANAEIAVAIVAGLAERGRVEDLVAAARSLAASLRAAVARLQRPEVAAIAAEALARLAEIVAAAAARHPDNEDLRAALAELRAA
# B14: FBXL12_hotspot_28_54 (protein)
# chain: MKIEVKVSGPKEQVAQRILELLEALKQLVEELKKEYKEVKEKDPEKLPEFEKELEEKLEKIKSIAESLVKQAKELGEEAYKKAKEKAEEVKKAIEELKKA
# B15: FBXL12_hotspot_186_35 (protein)
# chain: MKLRISFAPTDSPEQIRAGVDIAVAIVAGLAAAGRLEDFVEAVRSLLESLQANRARIQRPEHHAVFDAAIERLAALAAEVAAAHPDNAEVAAALARLKAA
# B16: FBXL12_hotspot_186_30 (protein)
# chain: MDLEVRVGLGEDLETTKSTLDYAVALAEALAARGLTASLVSLARSVRESAIEVLKKTKDEEIYEAILEALKRMAEIVKDNPEALAIVEEAIKEVEKLKKE
# B17: FBXL12_hotspot_186_26 (protein)
# chain: MDLQIRVTLSPDLETARSGLEYAVGLLESLVERGLLESARSLVRSLIEAARKLVKETKDPEVRAAVIEALRRVAEILAKRPELEESRRLVEEAIKELEEE
# B18: FBXL12_hotspot_28_56 (protein)
# chain: AKRTVIVKGPPEQRAELMLKLAKAILEKSKELYKELKKVKDKDEEKVKELLEKLEKLADLAKSLLENAKKTLPKEYEEVVKEIEKLTKEVEKILKEAKKL
# B19: FBXL12_hotspot_23_46 (protein)
# chain: MRTLVIHLTEQSPEEMVKATYYATKLAYLAVKHGWEVVLRASDAVTAMAARIIAEEIERRTGKEVRVEAEERPETAEEAEELRPRFEEAVRKAIEEVEAE
# B20: FBXL12_hotspot_23_50 (protein)
# chain: MRELVLGIGGRPPEEQRAGALRAAELAAAFRPVADRIVVRLGPGVDGAVAAALRRVLEEDYGAEVLSETPEEAVPPEEVEALVAELRAAAEAAEARRRAA
# B21: FBXL12_hotspot_23_44 (protein)
# chain: MRLLRISLVEKPPEELRAGALYQAEVAALAILEGWEVEIEAEHPEAVAAAHAIARALREVTGKEVKVSRPLKPEERPLAEELLPELIAAIRAAIAAHRAR
# B22: FBXL12_hotspot_186_32 (protein)
# chain: MELRVSLSASMSVEQMRANAEIAVAIVEGLAERGLWEDLDAAARSLAASLRAAVERLQRPEAAAVAAEALERLAEIVARALEEHPENERLAATLAEIRAA
# B23: FBXL12_hotspot_186_29 (protein)
# chain: SDLQVRVRLGDDLETTRSTLEYAVALAAALKARGLTASLRSLARSVRESAIARLRASDDPEIYEAIRAALEALAAVVADDPEARAIVEEALAEVERLRAE
# B24: FBXL12_hotspot_23_49 (protein)
# chain: MRTLRIHLVSRDPEQNRAAARYAAELATRAVLHGWRVVLSGDDRRTVAAAHAVARVVEEVTGKEVEVTEPLHPEEEPLAEELAEELRPVVEAAKAAELAA
# B25: FBXL12_hotspot_186_31 (protein)
# chain: KDLQVRVRLGLDLETTRSTLRYAVALAEALKARGLTASLRSLARSLRESAIEVLKKTKDEEIYEAILEALEELAKVVADDPEALAIVKEAIEEVERLKEE
# B26: FBXL12_hotspot_28_52 (protein)
# chain: MKVEVRVSGDPEQVAAQLLALLEAMTKIAKELAKELKKTKETDPSKVEEKRKEAEEAAEKIRSMVESILRQAESLSPEQQAQVRAAAEETFKALEELEKT
# B27: FBXL12_hotspot_28_55 (protein)
# chain: MKLEIRVRGPPEEVAKRILELVDAIVEVARQRKEELQRKVEEEGMPEEEARAELEENADRLLSALESLERNAESLPPELREEVLRRIREAREEIERIRKE
# B28: FBXL12_hotspot_20_43 (protein)
# chain: MLLIRARLVGTREQMITTLRYAAAVVRALAERRRAANDATPEALALLEELARLYEEAAERLEAAPEEEWPAIRAATAAEQARLNERLEAELEAQERERAA
# B29: FBXL12_hotspot_186_41 (protein)
# chain: MEVRVSVPADAPLEVVRSTMKYAVELAKELKERGELEALASLGKSLVKLRKELKKAGAPEEKLKAVDEAIKEVAKILEEALKEHPDNEELKKALEELKKA
# B30: FBXL12_hotspot_186_28 (protein)
# chain: SDLEVRVTLGEDLETTKSTLDYAVALAEALKARGLTGSLRSLARSFRESAIARLKKSDDPEIYDAILEAAEKLREVVADDPEAKAIIDEAIAEIKAIKAE
# B31: FBXL12_hotspot_28_53 (protein)
# chain: MKRTVIVRGEPEQVGQQILALLEAITEQAKALKAQLEANKNGDPAVLAELKEKLAKLESILESLKEEAERIRPQLSPELQARIDAAIEAAEKALKAAKAV
# B32: FBXL12_hotspot_23_45 (protein)
# chain: MRKLVITFAEAPDEEMVKATYYATKLALLAAEHGWEIVLRADNAVTGMAARIVAEAVEKRTGKKVEVIVKEDPSTKERAEKLAPKYEAAVEKAIAEVEAS
# Target: T1, FBXL12, Q9NXK8
# Assay: median log2 fold change of GCK-ALFA target abundance (FLAG IP / Myc IP barcode read proportion) (log2 ratio); each designed protein is fused to an ALFA-tag nanobody in HEK293 cells to bring the named protein to FLAG-tagged glucokinase (GCK); Myc marks an untargeted standard; higher = target protein stabilised (more abundant)
# Conditions: target protein: 3xFLAG-MCP-GCK-ALFA reporter; HEK293 landing pad (RPLP)
# Procedure: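 LABEL-seq trans screen in HEK293 landing-pad cells. Each de novo designed 100-aa effector handle, binding the indicated effector (E3 ligase, DUB or autophagy protein), is fused to a constant NbALFA target handle and induced with 2 ug/mL doxycycline. A FLAG-MCP-GCK-ALFA target and a Myc-MCP standard reporter were transfected, and after 48 h circRNA barcodes were recovered by anti-FLAG and anti-Myc IP and sequenced. The value is the median across barcodes (at least 3 per design) of log2(FLAG/Myc read-proportion ratio), with the two transfection replicates pooled. Negative values mean degradation and positive values mean stabilisation of the target.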
row,Binder,median log2 fold change
1,B1,0.111
2,B2,0.294
3,B3,0.222
4,B4,-0.00819
5,B5,0.172
6,B6,-0.835
7,B7,0.165
8,B8,0.0803
9,B9,-0.469
10,B10,-0.0403
11,B11,0.108
12,B12,0.115
13,B13,0.143
14,B14,-0.418
15,B15,0.0482
16,B16,0.1

row,Binder,median log2 fold change
1,B17,0.196
2,B18,-0.777
3,B19,-0.32
4,B20,0.248
5,B21,0.0454
6,B22,0.127
7,B23,-0.229
8,B24,-0.0469
9,B25,-0.132
10,B26,-0.0427
11,B27,0.147
12,B28,-0.466
13,B29,0.34
14,B30,0.157
15,B31,0.0582
16,B32,-0.506
